Beta cell apopt – inhibitors of cytokine-induced beta cell apoptosis, primary screen, luminescence. INS-1E cytokine-induced death, ATP luminescence, 48 h; percent of positive-control rescue, neutral wells zero. protection from apoptosis, % (concentration not given with the values). hit rate 0.8% among 300,000. AID 435005, 2010;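 active = Every replicate reaches about 75%, or at least half do and their mean reaches it too, limit read from the data; inconclusive = At least half of replicates reach the limit but their mean does not; inactive = Under half of replicates reach the limit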;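 note: 0% = cytokine-treated negative control wells and 100% = positive control rescue; higher means more ATP so stronger rescue from cytokine killing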
CSC inhib – cancer stem cell viability inhibitors, primary screen, luminescence. inhibition, % at 7.5 µM. AID 2717, 2010. cancer stem cell-like cells viability. hit rate 1.1% among 300,000; in the data active = inhibition above about 75%; inconclusive = no clear call, values can overlap the other calls; tested in HMLE shEcad cells
Calb FLC – C. albicans growth inhibition with fluconazole, primary screen, CaCi-2 strain, Alamar Blue fluorescence; C. albicans CaCi-2 (fluconazole-resistant clinical isolate) + fluconazole, 48 h; hit rate 0.57% among 300,000; growth inhibition, % (concentration not given with the values);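 active = growth inhibition above about 58% in most replicates, limit read from the data, passing the limit was not always enough; inconclusive = exactly half the replicates above a set limit; inactive = most replicates below a set limit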;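 note: all wells also contain fluconazole at 8 µg/ml as a sub-toxic cotreatment; 0% = median of DMSO wells and 100% = median of geldanamycin control wells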
MPTP block – mitochondrial permeability transition pore inhibitors, primary screen, biochemical, isolated mouse mitochondria, absorbance; inhibition, % at 10 µM; hit rate 1.4% among 360,000; Ca2+ swelling absorbance, 30 min;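 active = inhibition of 50% or more, scaled per plate between neutral and stimulator controls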;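 note: 0% = DMSO wells given calcium and 100% = 1 mM EGTA wells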
Mdm2-MdmX inh – inhibitors of human Mdm2-MdmX association, primary screen, cell-based, luminescence, split luciferase, SaOS-2, uHTS; inhibition, % at 8 µM; SaOS-2 split-luciferase Mdm2/MdmX complementation; hit rate 3% among 330,000;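 active = inhibition of at least 50% at 8 µM in the primary screen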
Target sequence (O15151 whole entry, looked up): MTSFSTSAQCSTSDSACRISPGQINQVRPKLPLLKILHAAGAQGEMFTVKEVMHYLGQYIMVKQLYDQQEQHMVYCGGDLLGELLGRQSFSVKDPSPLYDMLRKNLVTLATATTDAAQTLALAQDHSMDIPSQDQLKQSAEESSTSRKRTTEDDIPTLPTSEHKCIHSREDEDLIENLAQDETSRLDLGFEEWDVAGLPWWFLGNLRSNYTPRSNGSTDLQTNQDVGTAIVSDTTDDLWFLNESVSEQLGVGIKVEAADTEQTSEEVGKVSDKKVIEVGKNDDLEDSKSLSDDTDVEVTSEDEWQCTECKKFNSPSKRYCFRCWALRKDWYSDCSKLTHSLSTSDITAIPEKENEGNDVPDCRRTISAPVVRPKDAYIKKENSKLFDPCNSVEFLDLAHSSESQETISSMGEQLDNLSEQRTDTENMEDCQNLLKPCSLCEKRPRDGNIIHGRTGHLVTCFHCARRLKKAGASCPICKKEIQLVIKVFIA
Target sequence (Q00987 whole entry, looked up): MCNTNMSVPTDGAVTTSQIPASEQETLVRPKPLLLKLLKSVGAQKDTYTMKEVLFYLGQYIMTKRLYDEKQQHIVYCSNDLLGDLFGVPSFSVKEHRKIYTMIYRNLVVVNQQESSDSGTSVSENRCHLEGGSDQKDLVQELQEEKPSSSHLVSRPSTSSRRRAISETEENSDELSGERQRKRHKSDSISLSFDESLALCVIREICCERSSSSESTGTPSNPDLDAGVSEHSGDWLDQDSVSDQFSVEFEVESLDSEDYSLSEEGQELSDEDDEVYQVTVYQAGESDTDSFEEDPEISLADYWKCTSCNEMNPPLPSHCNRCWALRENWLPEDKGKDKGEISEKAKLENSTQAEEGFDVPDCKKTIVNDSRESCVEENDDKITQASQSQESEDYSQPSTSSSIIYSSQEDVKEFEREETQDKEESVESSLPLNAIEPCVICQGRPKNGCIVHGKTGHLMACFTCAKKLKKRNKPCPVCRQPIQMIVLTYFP
SKKanGAS inh – S. pyogenes SKKanGAS growth inhibitors in kanamycin, primary screen, streptokinase expression inhibitor project, SKKanGAS strain, BacTiter-Glo luminescence; 6 h; inhibition, % at 7.5 µM; hit rate 1.3% among 300,000; AID 1662, 2009;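 active = mean replicate score, as percent of positive control median, at least 50; inconclusive = mean below 50 but one replicate at or above 50; inactive = mean and every replicate below 50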;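 note: strain carries kanamycin resistance gene driven by streptokinase promoter and grows in 40 µg/ml kanamycin; loss of luminescence reflects streptokinase promoter inhibition or plain growth inhibition; 0% = median of DMSO wells and 100% = positive control at its reference dose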
MPTP counter – fluorescence retest of MPTP screen hits in isolated mitochondria, single concentration; shares compounds with MPTP block; membrane potential, Rhodamine 123 fluorescence; inhibition, % at 10 µM; hit rate 78% among 5,000; AID 624504, 2012; in the data active = inhibition above about 22%;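 note: 0% = DMSO vehicle and 100% = positive control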
MPTP abs DR – mitochondrial permeability transition pore inhibitors, dose response, biochemical, absorbance, uHTS hits; hit rate 58% among 780; IC50, µM; shares compounds with MPTP block; AID 651561, 2012; isolated mitochondria swelling; in the data active = IC50 below about 20 µM
MPTP cs DR – fluorescent counter-screen in isolated mitochondria, dose response, counter-screen for MPTP inhibitor project, biochemical, fluorescence, uHTS hits | AID 651564, 2012 | shares compounds with MPTP block | hit rate 49% among 780 | IC50, µM | isolated mitochondria counterscreen, fluorescence read-out; in the data active = IC50 below about 80 µM
* hit, by the source's call; i = inactive; ? = inconclusive; · = no result given. The list is not random: actives were taken first. Their share in the collection is about 5.4%.

SMILES	Beta cell apopt	CSC inhib	Calb FLC	MPTP block	Mdm2-MdmX inh	SKKanGAS inh	MPTP counter	others
CCc1ccc(CN(C)C(=O)c2cc(COc3ccc(-n4cncn4)cc3)on2)cc1	6	-6	18	59*	9	4	78*
CCCSc1nnc(NC(=O)Cc2ccc(OC)c(OC)c2)s1	-1	-7	-5	0	-13	-1	·
c1ccc2c(CSc3ncnc4nc[nH]c34)cccc2c1	-1	-5	5	56*	25	2	41*
CC(=O)Nc1ccc(NC(=S)Nc2ccccc2)cc1	-1	-5	-2	0	24	-3	·
Cc1ccc(S(=O)(=O)N2CCN(c3ncnc4scc(-c5ccccc5)c34)CC2)cc1	15	21	·	0	-10	·	·
Cc1cc(N/N=C/c2ccc(F)cc2)nc(NCc2ccccc2)n1	·	21	21	13	36	5	·
O=C1NC(=Nc2ccc(Cl)cc2)SC1Cc1cc(Cl)ccc1Cl (configuration not stated)	·	·	9	65*	2	82*	84*
COc1ccc(Nc2ccnc(Nc3ccc(OC)cc3)n2)cc1	36	34	-32	78*	21	-7	1	MPTP abs DR=11*;MPTP cs DR=35*
Cc1ccc(S(=O)(=O)NCCNC(=O)C2CCCNC2=O)cc1 (configuration not stated)	-2	-1	-4	0	-15	-3	·
COc1ccc(NC(=O)C2Cc3c(-c4ccc5c(c4)OCO5)ccnc3O2)cc1OC (configuration not stated)	·	·	·	96*	·	·	89*
O=C(Nc1nc(-c2ccc(Cl)s2)cs1)c1ccncc1	10	11	-37	62*	9	-4	63*
Cc1ccc(/C=C2\SC(=S)N(CC(=O)Nc3cccnc3)C2=O)cc1	-1	8	-1	7	18	3	·
COc1cc(N/N=C/c2ccc(N(C)C)cc2)ncn1	3	4	19	2	-133	8	·
CCN1CCN(c2nc(N)c([N+](=O)[O-])c(Nc3ccc(C)c(C)c3)n2)CC1	8	-3	13	81*	44	1	-2	MPTP abs DR=i;MPTP cs DR=77*
CCOc1ccc2[nH]c3c(NCCCOC)ncnc3c2c1	-4	-4	-2	1	-65	2	·
COC(=O)COc1ccc(S(=O)(=O)N2CCc3ccccc3C2)cc1	-3	-3	-18	1	4	7	·
CC(C)(C)C(=O)NC(=S)NNC(=O)C(c1ccccc1)c1ccccc1	68	58	82*	92*	42	10	-8
O=C(O)Cn1c(=O)c(F)cn(C2CCCO2)c1=O (configuration not stated)	-5	-14	-5	1	-3	4	·
O=C(Nc1ccc(Cl)cc1)c1nc[nH]c1C(=O)Nc1ccccc1F	·	·	·	0	·	·	·
Cc1cc(C)cc(Oc2nc(C(F)(F)F)nc3ccccc23)c1	7	42	4	80*	21	30	-4	MPTP abs DR=>100;MPTP cs DR=78*
O=C(Cc1coc2cc(O)ccc12)N1CCN(S(=O)(=O)c2ccc(Br)cc2)CC1	·	·	·	1	·	·	·
CC(=C/c1ccccc1)/C=N/NC(=O)CSc1nc(C)cc(C)n1	0	·	-2	62*	19	-6	33*
O=C(Nc1cccc(Cl)c1)Nc1ccc2c(c1)C(=O)OC2	-9	-19	-13	80*	0	-7	85*
NC(=O)c1ccc(N2CCN(S(=O)(=O)c3ccccc3)CC2)c([N+](=O)[O-])c1	·	·	42	73*	-2	4	21*
O=C(N/N=C/c1ccc(Sc2ccccn2)o1)c1cc2ccccc2cc1O	-5	-5	-16	68*	25	8	35*
SMILES	Beta cell apopt	CSC inhib	Calb FLC	MPTP block	Mdm2-MdmX inh	SKKanGAS inh	MPTP counter	others
Brc1ccc(-c2ccc(/C=N/Nc3nncc(-c4ccccc4)n3)o2)cc1	17	-7	45	3	40	5	·
O=C(CN1c2ccccc2Sc2ccccc21)NNC(=S)Nc1ccc(Cl)cc1	9	31	-4	63*	19	89*	51*
O=S(=O)(c1ccc(NC(=S)Nc2ccc(OC(F)F)cc2)cc1)N1CCOCC1	1	2	-3	98*	4	-4	90*
Nc1c(C(=O)NCc2ccccc2)c2nc3ccccc3nc2n1CCCN1CCOCC1	7	31	-13	-2	17	8	·
OC1CC2CCC(C1)N2CCCN1c2ccccc2Sc2ccc(Cl)cc21 (configuration not stated)	·	·	·	76*	·	·	-17	MPTP abs DR=4*;MPTP cs DR=74*
CCOC(=O)N1CCC(Nc2c(Nc3cccc(CC)c3)c(=O)c2=O)CC1	13	12	9	89*	-7	8	72*
Cc1ccc(-c2cc(C(=O)NCc3ccc4c(c3)OCO4)[nH]n2)c(O)c1C	-5	16	-22	61*	-17	13	71*
CCCCn1c(SCC(=O)Nc2nnc(C(C)C)s2)nc2c1c(=O)n(C)c(=O)n2C	22	1	7	-1	0	-8	·
COc1ccc(-c2c[n+]3c4n2CCCCC4=C(c2ccc(Br)cc2)C3)cc1	104*	39	-15	56*	·	15	68*
Oc1ccc(C23CC4CC(CC(C4)C2)C3)cc1O	6	44	-15	0	·	4	·
O=C(CNC(=S)N(CCCN1CCOCC1)Cc1cccs1)NCc1ccc(Cl)cc1	0	3	-1	0	3	-4	·
O=C(NNc1cccc(Cl)n1)C(F)(F)F	0	-4	-32	0	-26	-5	·
CC(=O)NC(NC(=S)Nc1cccc(Br)c1)C(Cl)(Cl)Cl (configuration not stated)	0	4	-3	95*	-13	3	76*
COc1cccc(CC2(CO)CCCN(Cc3ccc(C)s3)C2)c1 (configuration not stated)	0	24	-14	2	1	-10	·
Cc1cc(NC(=O)Nc2cccc(C(F)(F)F)c2)n(C)n1	-1	-16	2	72*	7	0	77*
O=C(CSCc1ccccc1)NNC(=S)Nc1cccc(Cl)c1Cl	-2	22	-3	92*	-8	9	103*
Cc1cc(N2CCC(C)CC2)nc(-c2ccccc2O)n1	9	12	7	2	13	1	·
Cc1ccccc1OCCCCn1cnc2ccccc21	103*	4	42	93*	12	·	89*
CCCCOc1ccc(Br)cc1CSC(=N)N	·	·	-23	83*	·	-6	108*
